This is part of a sample that, as a whole, favours compounds with a hit. Of some 83,000 tested, about 20% had one in any assay.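 48-hour exposure, single concentration, 96-well plates; percent growth endpoint where 0 means no net growth. Active: below 10.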 A number with no mark means an inactive call. Activity calls are given as the source filed them.

The values that follow come from PubChem BioAssay (NCI).

Some test systems named below: DU-145 prostate; K-562 leukemia; MALME-3M melanoma; MDA-MB-231 breast; RXF 393 renal; SF-268 CNS; SF-295 CNS; SF-539 CNS; UACC-257 melanoma; M14 melanoma.
Holding throughout (assay): NCI-60 one-dose screen, 48 h (100 = growth as untreated, 0 = no growth, -100 = all killed)
Holding throughout (conditions): 10 µM unless noted

As for `O=C(CSc1nc(-c2ccccc2)[nH]c1S(=O)(=O)c1ccccc1)NC1CC1`, the growth was 112% in the assay with DU-145 prostate; 87.4% in the assay with K-562 leukemia; 103% in the assay with MALME-3M melanoma; 90.1% in the assay on MDA-MB-231 breast; 4.36% (active) with RXF 393 renal; 102% in the assay with SF-268 CNS. The growth is 36.3% with SF-295 CNS, 103% with SF-539 CNS, 87.4% in the assay on UACC-257 melanoma and 96.4% in the assay on M14 melanoma.

In the case of `COc1cc(-c2cc(-c3ccc(N(C)C)cc3)nc(N3CCC(O)CC3)c2C#N)cc(OC)c1OC`, the growth is 33% in the assay on DU-145 prostate; 1.74% (active) with K-562 leukemia; -45.3% (active) in the assay on MALME-3M melanoma; -50.9% (active) in the assay with MDA-MB-231 breast; -5.34% (active) with RXF 393 renal; 22.1% with SF-268 CNS. Besides, the growth in the assay on SF-295 CNS was -44.3% (active); in the assay with SF-539 CNS, -0.969% (active); with UACC-257 melanoma, -51.8% (active); in the assay with M14 melanoma it was -69.3% (active).

With `Cn1ccc2c3c(ccc21)CC3=O`, the growth was 120% in the assay with DU-145 prostate; 111% in the assay with K-562 leukemia; 121% in the assay on MALME-3M melanoma; 103% with MDA-MB-231 breast; 115% in the assay with RXF 393 renal; 110% with SF-268 CNS. For the same molecule, the growth was 112% in the assay with SF-295 CNS, 126% with SF-539 CNS, 114% in the assay on UACC-257 melanoma and 107% in the assay with M14 melanoma.

On to `Cc1nc2ncnc(Cl)c2[nH]1`, for which the growth was 106% in the assay on DU-145 prostate; 97.3% in the assay with K-562 leukemia; 106% in the assay with MALME-3M melanoma; 103% in the assay with MDA-MB-231 breast; 112% in the assay on RXF 393 renal; 103% in the assay on SF-268 CNS. The growth was 107% with SF-295 CNS, 103% in the assay on SF-539 CNS, 91.1% in the assay on UACC-257 melanoma and 88.8% in the assay with M14 melanoma.

For `CN(C)CC(=O)Nc1ccc2ncnc(Nc3ccc(Oc4cccc(C(F)(F)F)c4)c(Cl)c3)c2c1`, the growth in the assay with DU-145 prostate is 48.2%; in the assay on K-562 leukemia, 3.41% (active); in the assay with MALME-3M melanoma, 69.7%; in the assay with MDA-MB-231 breast, 49.1%; in the assay with RXF 393 renal, 50.6%; in the assay with SF-268 CNS it was 61.3%. Further, the growth in the assay on SF-295 CNS is 90.3%; in the assay on SF-539 CNS, 90.8%; in the assay with UACC-257 melanoma, 85.6%; in the assay with M14 melanoma it was 59.5%.

In the case of `COc1ccc(C/C(C)=C(/c2ccc(OCCN3CCCCC3)cc2)c2ccc(OC(=O)NCc3ccccc3)cc2)cc1`, the growth with DU-145 prostate is -97.2% (active); in the assay with K-562 leukemia, -56.3% (active); with MALME-3M melanoma it was -87.3% (active); with MDA-MB-231 breast, -86.9% (active); with RXF 393 renal it was -91.4% (active); with SF-268 CNS, -76.6% (active). Further, the growth in the assay on SF-295 CNS was -94.8% (active); with SF-539 CNS it was -92.5% (active); with UACC-257 melanoma it was -83.2% (active); with M14 melanoma, -92.3% (active).

As to `CC(C)(C)n1cc(-c2ccnc(NCCNS(=O)(=O)c3cccc4ccccc34)c2)c(-c2cccc(F)c2)n1`, the growth in the assay on DU-145 prostate was 4.18% (active); in the assay with K-562 leukemia, -30% (active); in the assay on MALME-3M melanoma, -73.1% (active); with MDA-MB-231 breast it was -8.01% (active); in the assay with RXF 393 renal, -52.3% (active); in the assay with SF-268 CNS, 29.5%. The growth in the assay on SF-295 CNS was -68.7% (active); in the assay with SF-539 CNS, -74.8% (active); in the assay with UACC-257 melanoma it was -8.81% (active); with M14 melanoma, -19% (active).

With `CCOC(=O)c1cnc2ccccc2c1Cl`, the growth with DU-145 prostate was 98.3%; in the assay with K-562 leukemia, 116%; in the assay with MALME-3M melanoma, 126%; in the assay with MDA-MB-231 breast, 85.4%; with RXF 393 renal, 127%; in the assay on SF-268 CNS it was 99.5%. Further, the growth is 107% with SF-295 CNS, 85.9% in the assay on SF-539 CNS, 109% in the assay on UACC-257 melanoma and 92.2% in the assay with M14 melanoma.

As for `COC(=O)c1c2c(c(C)[n+]([O-])c1C)C(=O)C(NCc1ccc(Cl)cc1)=CC2=O`, the growth in the assay on DU-145 prostate was 86.6%; in the assay on K-562 leukemia it was 28.7%; with MALME-3M melanoma, -75.4% (active); in the assay on MDA-MB-231 breast it was 48.7%; with RXF 393 renal, 86.6%; in the assay on SF-268 CNS, 76.8%. The growth in the assay on SF-295 CNS was 87.6%; in the assay on SF-539 CNS it was 85.3%; in the assay with UACC-257 melanoma it was 17.8%; with M14 melanoma, 39.6%.

As to `Cc1nc2sc(C(=O)Nc3ccccc3)c(N)c2cc1C(=O)c1ccccc1`, the growth in the assay with DU-145 prostate was 56.1%; with K-562 leukemia, 32.4%; in the assay with MALME-3M melanoma, 68.3%; in the assay with MDA-MB-231 breast, 58%; in the assay with RXF 393 renal, -0.48% (active); with SF-268 CNS it was 47.8%. Further, the growth was -9.52% (active) in the assay with SF-295 CNS, 33.4% with SF-539 CNS, 49.8% in the assay with UACC-257 melanoma and 39.8% in the assay on M14 melanoma.

Take `CC(C)n1cnc2c(=S)nc[nH]c21`: the growth with DU-145 prostate is 111%; in the assay on K-562 leukemia, 69.9%; with MALME-3M melanoma, 156%; with MDA-MB-231 breast it was 118%; in the assay on RXF 393 renal, 121%; with SF-268 CNS it was 101%. For the same molecule, the growth with SF-295 CNS was 90.1%; in the assay with SF-539 CNS, 99.6%; in the assay with UACC-257 melanoma, 120%; with M14 melanoma, 109%.

Turning to `Nc1c(C(=O)Nc2ccncc2)sc2nc3c(cc12)CCCCCC3`, the growth was 93.2% in the assay with DU-145 prostate; 64% in the assay with K-562 leukemia; 108% with MALME-3M melanoma; 103% in the assay with MDA-MB-231 breast; 88.5% with RXF 393 renal; 100% in the assay with SF-268 CNS. The growth in the assay with SF-295 CNS was 82.3%; with SF-539 CNS, 79.9%; in the assay with UACC-257 melanoma, 91.1%; in the assay with M14 melanoma it was 100%.

As to `CN1CCN(C(=O)c2ccc(NC(=O)Nc3ccc(-c4nc(N5CCOCC5)c5cccn5n4)cc3)cc2)CC1`, the growth was 7.11% (active) in the assay with DU-145 prostate; 15.3% with K-562 leukemia; -37% (active) with MALME-3M melanoma; 2.25% (active) with MDA-MB-231 breast; -39.5% (active) in the assay on RXF 393 renal; 4.85% (active) in the assay on SF-268 CNS. Moreover, the growth in the assay on SF-295 CNS is -43.6% (active); in the assay with SF-539 CNS, -40.1% (active); with UACC-257 melanoma, -21.3% (active); in the assay on M14 melanoma, -22% (active).
